The whole screen tested about 5,500 compounds, of which about 2,000 (36%) were called active. Roughly 18% stayed inconclusive and do not appear here. Cut-off read from the data, not from the text of the source: active = normalized growth mostly below about 0.91 (no sharp cut-off); inconclusive = no clear call, values can overlap the other calls; inactive = mostly above about 0.92. This is one part of the list.
Assay: chemical genetic growth profiling, strain panel (AID 1159580);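 note: tested at 20 µM; growth read once vehicle control cultures reached saturation at 30 °C; 1 = growth at the plate median or of vehicle wells; lower values mean less growth of the strain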
Settings: growth OD

Measured: normalized growth

CC(C)CCCC(C)C1CCC2C3CC[C@H]4C[C@@H](O)CC[C@]4(C)C3CC[C@]12C (stereo not given in full)
inactive: S. cerevisiae deletion strains, locus YAL013W, strain DEP1, active compounds read low 1 | S. cerevisiae deletion strains, locus YBR021W, strain FUR4, active compounds read low 1 | S. cerevisiae deletion strains, locus YBR229C, strain ROT2, active compounds read low 1.01 | S. cerevisiae deletion strains, locus YCL029C, strain bik1, active compounds read low 1.03 | S. cerevisiae deletion strains, locus YDL035C, strain GPR1, active compounds read low 1 | S. cerevisiae deletion strains, locus YDL074C, strain BRE1, active compounds read low 1.02 | S. cerevisiae deletion strains, locus YDL101C, strain DUN1, active compounds read low 1.01 | S. cerevisiae deletion strains, locus YDL185W, strain tfp1, active compounds read low 1.01 | S. cerevisiae deletion strains, locus YDL192W, strain arf1, active compounds read low 1.01 | S. cerevisiae deletion strains, locus YDR101C, strain arx1, active compounds read low 1.04 | S. cerevisiae deletion strains, locus YDR162C, strain NBP2, active compounds read low 0.987 | S. cerevisiae deletion strains, locus YDR318W, strain mcm21, active compounds read low 0.984 | S. cerevisiae deletion strains, locus YDR388W, active compounds read low 0.997 | S. cerevisiae deletion strains, locus YDR502C, strain sam2, active compounds read low 1.03 | S. cerevisiae deletion strains, locus YEL061C, strain CIN8, active compounds read low 0.995 | S. cerevisiae deletion strains, locus YER110C, active compounds read low 1 | S. cerevisiae deletion strains, locus YER155C, strain BEM2, active compounds read low 0.997 | S. cerevisiae deletion strains, locus YER167W, strain BCK2, active compounds read low 0.997 | S. cerevisiae deletion strains, locus YGL078C, strain dbp3, active compounds read low 1.02 | S. cerevisiae deletion strains, locus YGL086W, strain mad1, active compounds read low 1.03 | S. cerevisiae deletion strains, locus YGL248W, strain PDE1, active compounds read low 1 | S. cerevisiae deletion strains, locus YGR135W, strain pre9, active compounds read low 0.99 | S. cerevisiae deletion strains, locus YGR229C, strain SMI1, active compounds read low 1 | S. cerevisiae deletion strains, locus YGR252W, strain gcn5, active compounds read low 0.96 | S. cerevisiae deletion strains, locus YHR030C, strain SLT2, active compounds read low 0.996 | S. cerevisiae deletion strains, locus YHR079C, strain IRE1 (second series), active compounds read low 0.995 | S. cerevisiae deletion strains, locus YHR094C, strain hxt1, active compounds read low 0.995 | S. cerevisiae deletion strains, locus YHR129C, strain ARP1, active compounds read low 1.01 | S. cerevisiae deletion strains, locus YHR200W, strain rpn10, active compounds read low 1.01 | S. cerevisiae deletion strains, locus YIL066C, strain RNR3, active compounds read low 1 | S. cerevisiae deletion strains, locus YIL073C, strain SPO22, active compounds read low 1.02 | S. cerevisiae deletion strains, locus YIL125W, strain kgd1, active compounds read low 1.01 | S. cerevisiae deletion strains, locus YIR030C, strain dcg1, active compounds read low 1 | S. cerevisiae deletion strains, locus YJL095W, strain BCK1, active compounds read low 0.997 | S. cerevisiae deletion strains, locus YJL134W, strain LCB3, active compounds read low 1.01 | S. cerevisiae deletion strains, locus YJL168C, strain set2, active compounds read low 1 | S. cerevisiae deletion strains, locus YJL187C, strain SWE1 (second series), active compounds read low 1.01 | S. cerevisiae deletion strains, locus YJR043C, strain POL32, active compounds read low 0.988 | S. cerevisiae deletion strains, locus YKL009W, strain mrt4, active compounds read low 0.997 | S. cerevisiae deletion strains, locus YKL068W, active compounds read low 0.999 | S. cerevisiae deletion strains, locus YKL085W, strain MDH1 (second series), active compounds read low 0.994 | S. cerevisiae deletion strains, locus YKL085W, strain MDH1, active compounds read low 0.994 | S. cerevisiae deletion strains, locus YKL190W, strain CNB1, active compounds read low 0.994 | S. cerevisiae deletion strains, locus YKR001C, strain vps1, active compounds read low 1.01 | S. cerevisiae deletion strains, locus YLR039C, strain RIC1, active compounds read low 1.05 | S. cerevisiae deletion strains, locus YLR058C, strain SHM2, active compounds read low 0.987 | S. cerevisiae deletion strains, locus YLR102C, strain apc9, active compounds read low 1.01 | S. cerevisiae deletion strains, locus YLR262C, strain YPT6, active compounds read low 1.08 | S. cerevisiae deletion strains, locus YLR268W, strain sec22, active compounds read low 1.04 | S. cerevisiae deletion strains, locus YLR330W, strain CHS5, active compounds read low 0.989 | S. cerevisiae deletion strains, locus YLR342W, strain FKS1 (second series), active compounds read low 1.01 | S. cerevisiae deletion strains, locus YLR371W, strain rom2, active compounds read low 1 | S. cerevisiae deletion strains, locus YLR418C, strain cdc73, active compounds read low 1.01 | S. cerevisiae deletion strains, locus YML016C, strain PPZ1, active compounds read low 1.01 | S. cerevisiae deletion strains, locus YML032C, strain rad52, active compounds read low 0.975 | S. cerevisiae deletion strains, locus YML124C, strain tub3, active compounds read low 0.996 | S. cerevisiae deletion strains, locus YMR078C, strain ctf18, active compounds read low 1 | S. cerevisiae deletion strains, locus YMR223W, strain ubp8, active compounds read low 0.989 | S. cerevisiae deletion strains, locus YMR263W, strain SAP30, active compounds read low 0.999 | S. cerevisiae deletion strains, locus YMR307W, strain GAS1, active compounds read low 1.06 | S. cerevisiae deletion strains, locus YNL067W, strain RPL9B, active compounds read low 1.01 | S. cerevisiae deletion strains, locus YNL128W, strain TEP1, active compounds read low 0.972 | S. cerevisiae deletion strains, locus YNL233W, strain BNI4, active compounds read low 1.01 | S. cerevisiae deletion strains, locus YNL250W, strain rad50, active compounds read low 0.997 | S. cerevisiae deletion strains, locus YNL271C, strain bni1, active compounds read low 1.01 | S. cerevisiae deletion strains, locus YNL298W, strain CLA4, active compounds read low 1 | S. cerevisiae deletion strains, locus YNL307C, strain MCK1, active compounds read low 1.01 | S. cerevisiae deletion strains, locus YNL322C, strain KRE1, active compounds read low 0.998 | S. cerevisiae deletion strains, locus YNR052C, strain pop2, active compounds read low 0.996 | S. cerevisiae deletion strains, locus YOL012C, strain htz1 1.64 | S. cerevisiae deletion strains, locus YOL147C, strain pex11, active compounds read low 1 | S. cerevisiae deletion strains, locus YOR061W, strain CKA2, active compounds read low 0.997 | S. cerevisiae deletion strains, locus YOR069W, strain VPS5, active compounds read low 1 | S. cerevisiae deletion strains, locus YOR136W, strain idh2, active compounds read low 1.01 | S. cerevisiae deletion strains, locus YOR144C, strain elg1, active compounds read low 1 | S. cerevisiae deletion strains, locus YOR184W, strain ser1, active compounds read low 1.03 | S. cerevisiae deletion strains, locus YOR316C, strain cot1, active compounds read low 1 | S. cerevisiae deletion strains, locus YPL055C, strain LGE1, active compounds read low 0.992 | S. cerevisiae deletion strains, locus YPL241C, strain CIN2, active compounds read low 0.99 | S. cerevisiae deletion strains, locus YPR119W, strain clb2, active compounds read low 0.998 | S. cerevisiae deletion strains, locus YPR141C, strain kar3, active compounds read low 1 | S. cerevisiae deletion strains, locus YPR163C, strain tif3, active compounds read low 1 | S. cerevisiae deletion strains, locus YPR167C, strain met16, active compounds read low 0.994 | S. cerevisiae deletion strains, strain wtn01, active compounds read low 1.04 | S. cerevisiae strains, strain wild type, active compounds read low 0.976

Reference: PubChem BioAssay AID1159580 (chemical genetic matrix, 2015)
